These results are taken from ChEMBL document CHEMBL3433997, “St. Jude Leishmania screening dataset” (2016).

Holding throughout (type): functional
The target in assay [1] is Solute carrier family 2, facilitated glucose transporter member 1 (Homo sapiens) (UniProt P11166). The experiment in a line: ST_JUDE_LEISH: Cytotoxicity at 2uM final concentration against transgenic Leishmania Mexicana promastigotes LmGLUT1 that are glucose transport deficient and complemented with the human glucose transporter GLUT1. Activity is measured by DNA content using SYBR green in vitro.
Solute carrier family 2, facilitated glucose transporter member 1 (Homo sapiens), sequence (P11166 whole entry): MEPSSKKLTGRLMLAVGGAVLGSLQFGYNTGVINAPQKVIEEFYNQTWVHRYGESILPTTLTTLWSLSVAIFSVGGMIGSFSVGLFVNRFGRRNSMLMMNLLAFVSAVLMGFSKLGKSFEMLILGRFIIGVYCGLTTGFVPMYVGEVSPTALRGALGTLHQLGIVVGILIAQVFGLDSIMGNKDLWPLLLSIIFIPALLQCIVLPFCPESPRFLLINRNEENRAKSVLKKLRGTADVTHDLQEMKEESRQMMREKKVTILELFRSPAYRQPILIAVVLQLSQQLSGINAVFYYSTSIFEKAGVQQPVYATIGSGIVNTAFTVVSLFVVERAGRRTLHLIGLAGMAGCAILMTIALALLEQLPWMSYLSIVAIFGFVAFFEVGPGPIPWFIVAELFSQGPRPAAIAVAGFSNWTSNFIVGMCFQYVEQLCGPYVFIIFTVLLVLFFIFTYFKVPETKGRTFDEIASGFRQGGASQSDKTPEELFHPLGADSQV

Assay [2] concerns the target Hexose transporter 1 (Plasmodium falciparum) (UniProt O97467). The experiment in a line: ST_JUDE_LEISH: Cytotoxicity at 2uM final concentration against transgenic Leishmania Mexicana promastigotes LmPfHT that are glucose transport deficient and complemented with the Plasmodium falciparum hexose transporter. Activity is measured by DNA content using SYBR green in vitro.

The target in assay [3] is Glucose transporter (Leishmania mexicana) (UniProt O61059). The assay can be described thus: ST_JUDE_LEISH: Cytotoxicity at 2uM final concentration against transgenic Leishmania Mexicana promastigotes LmGT2 that are glucose transport deficient and complemented with the L. Mexicana glucose transporter 2. Activity is measured by DNA content using SYBR green in vitro.

In the case of `COc1cc(Nc2nccn3c(-c4ccsc4)cnc23)cc(OC)c1OC`, the inhibition (commonly the change of the read-out against control, counted positive when it falls) in assay [1] stood at 7.63%; in assay [2], 5.81%; in assay [3], 4.31%.
On to `CN1CCC[C@H]1COc1ccc(CN2CC[C@H](NC(=O)c3ccc(Cl)c(Cl)c3)C2)cc1Br`, for which the inhibition in assay [1] came out at 2.61%; in assay [2] it was 2.26%; in assay [3], 1.89%.
In the case of `Cn1cnc2c(Nc3ccncc3)nc(-c3ccc4ccccc4c3)nc21`, the inhibition was -0.3% in assay [1], 0.97% in assay [2] and -0.56% in assay [3].
In the case of `CCCC[C@@H](C(=O)NCc1ccccc1C(F)(F)F)N1C(=O)CCC1C(=O)Nc1ccc([N+](=O)[O-])cc1` (stereo partly drawn), the figures for the inhibition in assay [1], in assay [2] and in assay [3] were 1.1%, 2.37% and 2.75%, respectively.
`CN(C)CCCn1cncc1-c1ccc2ncnc(Nc3ccc4c(cnn4Cc4ccccc4)c3)c2c1`: the inhibition is 1.25% in assay [1], 1.38% in assay [2] and 1.35% in assay [3].
Turning to `CC(C)(C)NS(=O)(=O)c1cc(C(=O)N2CCC(CCN3CCC(C(=O)c4ccc(F)cc4)CC3)(c3cccc(F)c3)CC2)c(Cl)cc1F`, the inhibition in assay [1] stood at 7.28%; in assay [2] it was 9.1%; in assay [3], 5.52%.
Regarding `CC(C)C[C@H](NC(=O)c1cc2ccccc2s1)C(=O)N[C@H]1CCN(Cc2ccc(OC[C@@H]3CCCN3C)c3ccccc23)C1`, the inhibition in assay [1] worked out at 3.88%; in assay [2], 5.05%; in assay [3] it was 2.71%.
Regarding `Oc1ccc(Cc2ccccc2)cc1CNC1CCCCC1`, the inhibition in assay [1] was determined as 1.43%; in assay [2], 1.57%; in assay [3], 1.87%.
For `N=C(N)c1ccc(-c2cc(-c3cccc(C(=N)N)c3)on2)cc1`, the figures for the inhibition in assay [1], in assay [2] and in assay [3] were 3.39%, 0.98% and 2.32%, respectively.
Turning to `Cc1[nH]c(C)c(-c2ccc(OCc3ccc(F)cc3)nc2)c(=O)c1Br`, the results for the inhibition in assay [1], in assay [2] and in assay [3] were 2.71%, 2.42% and 0.74%, respectively.
`COc1ccc(C2CCN(CCN3CCC(NC(=O)c4ccc(-c5cccc(C(F)(F)F)c5C(F)(F)F)cc4)CC3)CC2)c(OC)c1`: the inhibition in assay [1] was 0.36%; in assay [2], 1.29%; in assay [3], -0.58%.
